{"source": "PubChem BioAssay (NCI)", "note": "The panel holds about 83,000 compounds, 20% with a hit somewhere; the sample as a whole holds those more often.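 Cell lines were cultured in 96-well plates, exposed to a single compound concentration, and assessed for percent growth 48 hours later.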 A number with no mark means an inactive call. Activity calls are given as the source filed them. The calls were made as follows: active = growth percent below 10; inactive = the rest.", "data": [{"tested_on": "HL-60(TB) leukemia", "assay": "NCI-60 one-dose screen, 48 h (100 = growth as untreated, 0 = no growth, -100 = all killed)", "settings": "10 µM unless noted", "values": [{"molecule": "Clc1ccccc1-c1cnn2cc(-c3ccccc3)cnc12", "growth": "96.2%"}, {"molecule": "Nc1nccc(Nc2ccccc2)n1", "growth": "105%"}, {"molecule": "CCC(=O)c1ccc(Cl)s1", "growth": "70.4%"}, {"molecule": "COC(=O)C1=Nc2ccc(F)cc2/C1=C/c1sc(=S)[nH]c1O", "growth": "-28.8% (active)"}, {"molecule": "CC[C@H](Nc1ncnc2nc[nH]c12)c1nc2cccc(NCc3ccc(C(=O)NO)nc3)c2c(=O)n1-c1ccccc1", "growth": "17.8%"}, {"molecule": "Cc1ccc(NCN2C(=O)c3ccccc3C2=O)c(C)n1", "growth": "97.8%"}, {"molecule": "CCCC1(c2ccccc2)NC(=O)NC1=O", "note": "(stereo not given)", "growth": "144%"}, {"molecule": "Cc1cc(Nc2ccc(Cl)cc2)nc(NCCCNc2ccnc3cc(Cl)ccc23)n1", "growth": "-76.8% (active)"}, {"molecule": "NC(=O)c1c(NC(=O)c2ccc3ccccc3c2)sc2c1CCC(=O)C2", "growth": "50.9%"}, {"molecule": "C=C(Cl)[C@@](Cl)(CBr)CC[C@@H](Br)C(C)(C)Cl", "growth": "-68.1% (active)"}, {"molecule": "COc1ccc(C2CCCCC2=O)cc1", "note": "(stereo not given)", "growth": "122%"}, {"molecule": "Cn1cc(C(=O)c2nc(-c3c[nH]c4ccc(Br)cc34)no2)c2cc(Br)ccc21", "growth": "82.9%"}, {"molecule": "COc1cc(-c2nc3ccccc3[nH]2)ccc1OCC(=O)N=Nc1c(O)[nH]c2ccc(Cl)cc12", "growth": "-30.8% (active)"}, {"molecule": "CC(=O)CC(c1cccs1)c1c(-c2ccccc2)[nH]c2ccccc12", "note": "(stereo not given)", "growth": "99.8%"}, {"molecule": "CN(C)/N=C/c1ccccc1O", "growth": "97.1%"}, {"molecule": "COc1ccc(OC)c(/C=C/C(=O)N/N=C/c2ccccc2)c1", "growth": "46.3%"}, {"molecule": "c1ccc(-c2nc(N3CCCNCC3)c3nc(-c4ccccc4)oc3n2)cc1", "growth": "-34.6% (active)"}, {"molecule": "Cc1ccc(NC(=O)NC2CCCCC2)cc1", "growth": "63.1%"}, {"molecule": "O=C(Cn1cc(CSc2nc3ccccc3o2)nn1)Nc1ccc([N+](=O)[O-])cc1", "growth": "98.2%"}, {"molecule": "COC(=O)c1c2c(c(C)[n+]([O-])c1C)C(=O)C=C(NCc1ccc(OC)cc1)C2=O", "growth": "-30.5% (active)"}, {"molecule": "CCCCNCC(O)c1cc(-c2ccc(C(F)(F)F)cc2)nc(-c2ccc(C(F)(F)F)cc2)c1", "note": "(stereo not given)", "growth": "-49.2% (active)"}, {"molecule": "C#CC(O)c1ccccc1", "note": "(stereo not given)", "growth": "108%"}, {"molecule": "CC(C)N=C1CCCC1C(=S)SSC(=S)C1CCCC1=NC(C)C", "note": "(stereo not given)", "growth": "75.8%"}, {"molecule": "CCOC(=O)c1cc(C(=O)c2ccc(Br)cc2)n2cc(C)cc(C)c12", "growth": "103%"}, {"molecule": "COc1ccc(C2=Nn3c(nnc3-n3nc(C)cc3C)SC2)cc1", "growth": "-29% (active)"}, {"molecule": "CCCCCN1CCN(C(CC(=O)c2ccccc2)C(=O)c2ccccc2)CC1", "note": "(stereo not given)", "growth": "60.4%"}, {"molecule": "CSc1nc(=S)c2nc(SC)n(-c3ccccc3)c2[nH]1", "growth": "110%"}, {"molecule": "CCN(CC)c1ccc2cc(C(Nc3ccc(C)cc3)c3nnnn3C(C)(C)C)c(=O)oc2c1", "note": "(stereo not given)", "growth": "89%"}, {"molecule": "O=C(CSC(=S)N1CCCCC1)Nc1ccccc1", "growth": "100%"}, {"molecule": "COc1ccc(C(C)=O)c(OC)c1", "growth": "115%"}, {"molecule": "CSc1ccc(OC(C)=O)cc1C", "growth": "97.7%"}, {"molecule": "Cc1ccc(S(=O)(=O)n2cc(C(=O)C(=O)N3CCCCC3)c3ccccc32)cc1", "growth": "85%"}, {"molecule": "N#Cc1c(-c2ccccc2)cc(-c2ccccc2)n(CC(=O)O)c1=O", "growth": "23.6%"}, {"molecule": "CCCN(CCC)CCC(O)c1cc2c(c3ccccc13)CCCC2", "note": "(stereo not given)", "growth": "113%"}, {"molecule": "Oc1ccc(CCC2CCNc3ccccc32)cc1", "note": "(stereo not given)", "growth": "86.9%"}, {"molecule": "CCCCC(CC)COC(C)=O", "note": "(stereo not given)", "growth": "100%"}, {"molecule": "N#Cc1c(NC(=O)c2cccc(C(F)(F)F)c2)sc2c1CCC(=O)C2", "growth": "-8.73% (active)"}, {"molecule": "CN1CCOCCOCCOc2ccccc2NC(=O)c2nc(cnc2N)-c2ccc(cc2)S1(=O)=O", "growth": "-22.2% (active)"}, {"molecule": "COc1cnc2c(c1)C(=O)c1c-2n(CCCN2CCNCC2)c(=O)c2cc(Cl)ccc12", "growth": "-44.9% (active)"}, {"molecule": "Cc1ccc(S(=O)(=O)Oc2ccc3sc4c(CO)ccc(NCCN(C)C)c4c(=O)c3c2)cc1", "growth": "-51.1% [100 µM] (active)"}]}]}
